ChEMBL document CHEMBL1961873, “Compounds: GSK PKIS; Assays: Nanosyn kinase panel” (2012)

Key:
[1] = biological target: 5'-AMP-activated protein kinase catalytic subunit alpha-2 (Homo sapiens) (UniProt P54646); details: at 1 µM
[2] = biological target: T1, NUAK family SNF1-like kinase 1 (Homo sapiens) (UniProt O60285); details: at 0.1 µM
T1 sequence (whole entry): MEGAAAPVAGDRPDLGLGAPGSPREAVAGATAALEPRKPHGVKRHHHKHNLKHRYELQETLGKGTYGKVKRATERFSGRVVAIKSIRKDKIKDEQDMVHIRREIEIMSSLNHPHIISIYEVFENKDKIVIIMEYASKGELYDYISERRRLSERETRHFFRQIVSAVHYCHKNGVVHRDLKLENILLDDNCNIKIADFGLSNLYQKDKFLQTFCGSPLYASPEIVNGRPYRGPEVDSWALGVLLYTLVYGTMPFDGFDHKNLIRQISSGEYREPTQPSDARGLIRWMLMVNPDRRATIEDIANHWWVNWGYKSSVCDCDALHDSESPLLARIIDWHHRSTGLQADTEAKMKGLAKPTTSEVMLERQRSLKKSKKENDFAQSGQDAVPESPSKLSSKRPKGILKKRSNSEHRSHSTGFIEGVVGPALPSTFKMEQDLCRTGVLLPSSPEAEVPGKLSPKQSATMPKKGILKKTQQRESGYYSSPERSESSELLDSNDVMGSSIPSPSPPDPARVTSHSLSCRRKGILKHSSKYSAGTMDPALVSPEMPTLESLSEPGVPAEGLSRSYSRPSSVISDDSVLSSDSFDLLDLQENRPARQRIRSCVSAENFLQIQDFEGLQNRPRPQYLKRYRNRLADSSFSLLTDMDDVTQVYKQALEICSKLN

[3] = biological target: T1, NUAK family SNF1-like kinase 1 (Homo sapiens); details: at 1 µM
[4] = biological target: T2, Serine/threonine-protein kinase BRSK1 (Homo sapiens) (UniProt Q8TDC3); details: at 0.1 µM
T2 sequence (whole entry): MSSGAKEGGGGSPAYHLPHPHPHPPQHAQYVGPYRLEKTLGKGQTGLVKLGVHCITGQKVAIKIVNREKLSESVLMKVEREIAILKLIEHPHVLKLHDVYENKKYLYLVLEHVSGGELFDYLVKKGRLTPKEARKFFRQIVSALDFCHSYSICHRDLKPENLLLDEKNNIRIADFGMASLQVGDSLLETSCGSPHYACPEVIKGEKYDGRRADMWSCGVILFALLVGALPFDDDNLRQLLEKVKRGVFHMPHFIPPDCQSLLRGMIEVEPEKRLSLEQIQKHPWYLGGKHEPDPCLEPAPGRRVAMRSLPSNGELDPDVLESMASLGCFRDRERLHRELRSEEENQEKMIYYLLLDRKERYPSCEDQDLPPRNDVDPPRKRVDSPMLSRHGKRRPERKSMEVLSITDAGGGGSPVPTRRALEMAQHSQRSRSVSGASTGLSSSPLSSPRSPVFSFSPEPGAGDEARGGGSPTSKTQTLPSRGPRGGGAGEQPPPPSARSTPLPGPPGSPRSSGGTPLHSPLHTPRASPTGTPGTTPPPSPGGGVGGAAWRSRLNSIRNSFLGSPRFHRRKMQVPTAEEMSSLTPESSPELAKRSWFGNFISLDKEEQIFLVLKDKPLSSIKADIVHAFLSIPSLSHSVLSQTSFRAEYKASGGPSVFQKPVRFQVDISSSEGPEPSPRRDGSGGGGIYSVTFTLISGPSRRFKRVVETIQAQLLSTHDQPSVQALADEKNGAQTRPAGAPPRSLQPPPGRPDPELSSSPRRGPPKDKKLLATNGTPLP

[5] = biological target: T2, Serine/threonine-protein kinase BRSK1 (Homo sapiens); details: at 1 µM
[6] = biological target: T3, Serine/threonine-protein kinase BRSK2 (Homo sapiens) (UniProt Q8IWQ3); details: at 0.1 µM
T3 sequence (whole entry): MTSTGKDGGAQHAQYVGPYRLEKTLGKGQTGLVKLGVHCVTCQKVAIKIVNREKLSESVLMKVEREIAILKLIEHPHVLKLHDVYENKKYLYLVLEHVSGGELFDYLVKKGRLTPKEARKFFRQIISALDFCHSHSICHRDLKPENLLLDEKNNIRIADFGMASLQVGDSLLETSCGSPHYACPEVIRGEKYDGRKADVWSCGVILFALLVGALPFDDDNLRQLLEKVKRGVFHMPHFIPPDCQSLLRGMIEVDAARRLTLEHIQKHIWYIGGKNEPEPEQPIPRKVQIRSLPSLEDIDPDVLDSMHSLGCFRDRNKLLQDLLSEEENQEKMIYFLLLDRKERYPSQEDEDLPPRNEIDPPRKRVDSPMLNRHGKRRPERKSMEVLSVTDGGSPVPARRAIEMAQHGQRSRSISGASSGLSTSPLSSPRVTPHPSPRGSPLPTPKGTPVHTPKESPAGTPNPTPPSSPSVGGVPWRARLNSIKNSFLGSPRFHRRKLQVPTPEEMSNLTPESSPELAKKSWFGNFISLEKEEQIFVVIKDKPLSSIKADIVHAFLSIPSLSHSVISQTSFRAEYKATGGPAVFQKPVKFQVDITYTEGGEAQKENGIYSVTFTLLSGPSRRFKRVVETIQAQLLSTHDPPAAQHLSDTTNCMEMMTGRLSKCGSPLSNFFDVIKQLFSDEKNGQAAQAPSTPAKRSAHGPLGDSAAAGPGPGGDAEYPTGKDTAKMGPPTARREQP

[7] = biological target: T3, Serine/threonine-protein kinase BRSK2 (Homo sapiens); details: at 1 µM
[8] = biological target: Calcium/calmodulin-dependent protein kinase type 1D (Homo sapiens) (UniProt Q8IU85); details: at 0.1 µM
Sequence of Calcium/calmodulin-dependent protein kinase type 1D (Homo sapiens) (Q8IU85 whole entry, looked up): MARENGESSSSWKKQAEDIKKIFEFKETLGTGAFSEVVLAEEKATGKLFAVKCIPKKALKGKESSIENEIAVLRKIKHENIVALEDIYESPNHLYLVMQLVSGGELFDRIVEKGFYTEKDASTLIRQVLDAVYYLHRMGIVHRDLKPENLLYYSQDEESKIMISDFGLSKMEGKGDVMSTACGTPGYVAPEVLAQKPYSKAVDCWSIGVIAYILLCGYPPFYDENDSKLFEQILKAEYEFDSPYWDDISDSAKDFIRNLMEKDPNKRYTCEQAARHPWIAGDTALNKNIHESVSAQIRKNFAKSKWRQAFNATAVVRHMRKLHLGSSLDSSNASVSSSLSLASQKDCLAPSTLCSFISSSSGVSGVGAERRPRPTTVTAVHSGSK

[9] = biological target: Calcium/calmodulin-dependent protein kinase type 1D (Homo sapiens) (UniProt Q8IU85); details: at 1 µM
[10] = biological target: Calcium/calmodulin-dependent protein kinase type II subunit alpha (Homo sapiens) (UniProt Q9UQM7); details: at 0.1 µM
Sequence of Calcium/calmodulin-dependent protein kinase type II subunit alpha (Homo sapiens) (Q9UQM7 whole entry): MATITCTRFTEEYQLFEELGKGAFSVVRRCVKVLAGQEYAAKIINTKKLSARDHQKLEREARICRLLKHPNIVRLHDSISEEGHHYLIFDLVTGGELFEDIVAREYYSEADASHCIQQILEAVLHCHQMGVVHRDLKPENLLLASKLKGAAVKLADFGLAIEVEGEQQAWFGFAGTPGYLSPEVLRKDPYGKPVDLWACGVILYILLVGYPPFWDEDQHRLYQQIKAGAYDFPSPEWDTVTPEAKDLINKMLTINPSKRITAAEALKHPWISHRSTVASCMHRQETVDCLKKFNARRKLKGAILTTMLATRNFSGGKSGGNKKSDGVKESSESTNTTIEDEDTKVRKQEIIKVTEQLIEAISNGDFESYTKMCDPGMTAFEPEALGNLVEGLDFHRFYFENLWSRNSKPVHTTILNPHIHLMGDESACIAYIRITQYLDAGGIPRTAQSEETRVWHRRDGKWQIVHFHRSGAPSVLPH

[11] = biological target: Calcium/calmodulin-dependent protein kinase type II subunit alpha (Homo sapiens) (UniProt Q9UQM7); details: at 1 µM
[12] = biological target: Calcium/calmodulin-dependent protein kinase type II subunit delta (Homo sapiens) (UniProt Q13557); details: at 0.1 µM
Sequence of Calcium/calmodulin-dependent protein kinase type II subunit delta (Homo sapiens) (Q13557 whole entry): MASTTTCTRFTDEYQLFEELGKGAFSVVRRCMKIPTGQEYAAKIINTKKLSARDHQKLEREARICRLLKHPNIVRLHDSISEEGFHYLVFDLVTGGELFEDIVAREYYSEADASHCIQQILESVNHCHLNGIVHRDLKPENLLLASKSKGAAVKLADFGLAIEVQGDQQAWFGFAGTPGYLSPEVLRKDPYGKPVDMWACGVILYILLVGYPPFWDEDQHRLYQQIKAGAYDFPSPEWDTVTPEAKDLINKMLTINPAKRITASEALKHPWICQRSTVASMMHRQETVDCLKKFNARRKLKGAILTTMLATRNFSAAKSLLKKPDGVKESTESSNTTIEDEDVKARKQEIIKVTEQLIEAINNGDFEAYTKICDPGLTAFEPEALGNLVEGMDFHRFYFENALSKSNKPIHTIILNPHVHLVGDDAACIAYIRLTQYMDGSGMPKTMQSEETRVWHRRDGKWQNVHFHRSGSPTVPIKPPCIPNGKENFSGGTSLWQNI

[13] = biological target: Calcium/calmodulin-dependent protein kinase type II subunit delta (Homo sapiens) (UniProt Q13557); details: at 1 µM
[14] = biological target: T4, Calcium/calmodulin-dependent protein kinase type IV (Homo sapiens) (UniProt Q16566); details: at 0.1 µM
T4 sequence (whole entry): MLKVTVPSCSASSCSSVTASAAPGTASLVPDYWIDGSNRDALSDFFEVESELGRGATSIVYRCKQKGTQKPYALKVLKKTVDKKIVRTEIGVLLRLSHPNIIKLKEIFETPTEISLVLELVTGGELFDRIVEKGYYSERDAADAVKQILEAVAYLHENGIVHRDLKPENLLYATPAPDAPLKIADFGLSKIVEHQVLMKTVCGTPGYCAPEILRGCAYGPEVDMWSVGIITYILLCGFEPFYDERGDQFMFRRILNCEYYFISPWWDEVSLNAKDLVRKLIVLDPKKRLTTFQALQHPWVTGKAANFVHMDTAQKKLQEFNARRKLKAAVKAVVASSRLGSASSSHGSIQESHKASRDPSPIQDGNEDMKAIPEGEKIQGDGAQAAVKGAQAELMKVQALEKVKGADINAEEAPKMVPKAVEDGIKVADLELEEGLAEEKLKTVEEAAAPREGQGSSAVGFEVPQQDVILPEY

[15] = biological target: T4, Calcium/calmodulin-dependent protein kinase type IV (Homo sapiens); details: at 1 µM
[16] = biological target: T5, Serine/threonine-protein kinase Chk1 (Homo sapiens) (UniProt O14757); details: at 0.1 µM
T5 sequence (whole entry): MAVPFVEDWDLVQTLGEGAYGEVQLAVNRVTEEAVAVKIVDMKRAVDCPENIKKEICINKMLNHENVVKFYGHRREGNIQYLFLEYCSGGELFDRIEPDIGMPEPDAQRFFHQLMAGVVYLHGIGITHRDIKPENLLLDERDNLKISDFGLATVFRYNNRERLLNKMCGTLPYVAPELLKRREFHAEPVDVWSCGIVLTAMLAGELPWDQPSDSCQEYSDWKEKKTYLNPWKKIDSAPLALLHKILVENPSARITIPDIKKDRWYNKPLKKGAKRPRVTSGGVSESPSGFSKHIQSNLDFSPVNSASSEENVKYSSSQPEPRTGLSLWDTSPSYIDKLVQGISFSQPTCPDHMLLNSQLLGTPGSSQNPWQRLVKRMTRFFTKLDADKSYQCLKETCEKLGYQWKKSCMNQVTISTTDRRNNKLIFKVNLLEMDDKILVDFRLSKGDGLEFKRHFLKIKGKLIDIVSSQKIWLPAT

[17] = biological target: T5, Serine/threonine-protein kinase Chk1 (Homo sapiens); details: at 1 µM
[18] = biological target: Serine/threonine-protein kinase Chk2 (Homo sapiens) (UniProt O96017); details: at 0.1 µM
Sequence of Serine/threonine-protein kinase Chk2 (Homo sapiens) (O96017 whole entry): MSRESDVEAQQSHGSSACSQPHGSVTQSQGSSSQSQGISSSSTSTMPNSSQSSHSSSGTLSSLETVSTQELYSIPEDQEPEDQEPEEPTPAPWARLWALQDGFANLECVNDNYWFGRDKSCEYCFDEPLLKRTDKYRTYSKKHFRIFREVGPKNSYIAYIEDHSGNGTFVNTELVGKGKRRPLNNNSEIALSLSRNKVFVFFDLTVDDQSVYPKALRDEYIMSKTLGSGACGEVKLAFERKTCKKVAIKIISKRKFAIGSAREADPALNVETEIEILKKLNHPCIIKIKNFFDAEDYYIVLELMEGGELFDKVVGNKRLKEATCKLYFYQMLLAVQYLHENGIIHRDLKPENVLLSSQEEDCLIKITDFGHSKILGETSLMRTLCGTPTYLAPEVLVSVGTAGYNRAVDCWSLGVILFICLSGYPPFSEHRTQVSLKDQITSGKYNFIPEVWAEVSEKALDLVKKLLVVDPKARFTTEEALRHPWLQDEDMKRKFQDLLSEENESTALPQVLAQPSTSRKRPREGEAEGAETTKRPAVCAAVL

[19] = biological target: Serine/threonine-protein kinase Chk2 (Homo sapiens) (UniProt O96017); details: at 1 µM
[20] = biological target: Death-associated protein kinase 1 (Homo sapiens) (UniProt P53355); details: at 0.1 µM;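 also: reported figure is the mean inhibition of DAPK1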
Sequence of Death-associated protein kinase 1 (Homo sapiens) (P53355 whole entry, looked up): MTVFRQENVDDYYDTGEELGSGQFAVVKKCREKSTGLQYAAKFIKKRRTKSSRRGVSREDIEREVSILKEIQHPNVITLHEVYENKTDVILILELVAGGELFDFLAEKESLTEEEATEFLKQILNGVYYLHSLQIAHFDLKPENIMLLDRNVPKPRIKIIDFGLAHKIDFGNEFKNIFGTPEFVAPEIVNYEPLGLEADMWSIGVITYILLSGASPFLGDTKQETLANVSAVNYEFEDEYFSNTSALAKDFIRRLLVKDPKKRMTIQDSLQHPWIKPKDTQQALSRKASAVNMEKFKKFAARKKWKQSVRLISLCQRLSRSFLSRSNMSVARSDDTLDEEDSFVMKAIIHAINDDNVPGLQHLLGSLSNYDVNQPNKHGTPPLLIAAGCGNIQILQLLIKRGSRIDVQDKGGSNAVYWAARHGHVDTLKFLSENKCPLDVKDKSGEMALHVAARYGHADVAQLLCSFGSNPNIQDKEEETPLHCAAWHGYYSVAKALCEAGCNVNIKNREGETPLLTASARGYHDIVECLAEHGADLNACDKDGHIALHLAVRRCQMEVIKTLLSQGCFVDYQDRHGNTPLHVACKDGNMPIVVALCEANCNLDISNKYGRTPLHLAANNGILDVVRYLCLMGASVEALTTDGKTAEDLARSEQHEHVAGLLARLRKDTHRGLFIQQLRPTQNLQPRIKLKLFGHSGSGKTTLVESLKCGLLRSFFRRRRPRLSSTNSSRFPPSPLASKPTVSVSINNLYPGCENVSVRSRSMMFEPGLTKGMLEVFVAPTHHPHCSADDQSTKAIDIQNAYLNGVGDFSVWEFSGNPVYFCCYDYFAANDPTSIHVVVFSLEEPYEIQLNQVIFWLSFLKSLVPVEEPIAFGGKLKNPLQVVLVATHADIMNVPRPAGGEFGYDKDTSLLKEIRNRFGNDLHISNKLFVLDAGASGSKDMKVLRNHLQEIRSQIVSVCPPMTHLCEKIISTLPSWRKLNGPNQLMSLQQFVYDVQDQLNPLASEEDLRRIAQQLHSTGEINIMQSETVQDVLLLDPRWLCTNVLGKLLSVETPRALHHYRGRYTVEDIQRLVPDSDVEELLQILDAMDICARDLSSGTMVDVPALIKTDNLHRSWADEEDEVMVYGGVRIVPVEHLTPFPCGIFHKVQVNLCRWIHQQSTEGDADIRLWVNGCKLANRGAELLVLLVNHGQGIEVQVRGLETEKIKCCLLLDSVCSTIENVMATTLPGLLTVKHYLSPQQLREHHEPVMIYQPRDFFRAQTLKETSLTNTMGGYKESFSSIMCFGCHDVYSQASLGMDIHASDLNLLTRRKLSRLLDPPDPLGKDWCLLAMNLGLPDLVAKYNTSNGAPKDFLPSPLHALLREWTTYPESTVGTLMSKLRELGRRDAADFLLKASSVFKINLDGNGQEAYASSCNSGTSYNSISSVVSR

Sequence of 5'-AMP-activated protein kinase catalytic subunit alpha-2 (Homo sapiens) (P54646 whole entry, looked up): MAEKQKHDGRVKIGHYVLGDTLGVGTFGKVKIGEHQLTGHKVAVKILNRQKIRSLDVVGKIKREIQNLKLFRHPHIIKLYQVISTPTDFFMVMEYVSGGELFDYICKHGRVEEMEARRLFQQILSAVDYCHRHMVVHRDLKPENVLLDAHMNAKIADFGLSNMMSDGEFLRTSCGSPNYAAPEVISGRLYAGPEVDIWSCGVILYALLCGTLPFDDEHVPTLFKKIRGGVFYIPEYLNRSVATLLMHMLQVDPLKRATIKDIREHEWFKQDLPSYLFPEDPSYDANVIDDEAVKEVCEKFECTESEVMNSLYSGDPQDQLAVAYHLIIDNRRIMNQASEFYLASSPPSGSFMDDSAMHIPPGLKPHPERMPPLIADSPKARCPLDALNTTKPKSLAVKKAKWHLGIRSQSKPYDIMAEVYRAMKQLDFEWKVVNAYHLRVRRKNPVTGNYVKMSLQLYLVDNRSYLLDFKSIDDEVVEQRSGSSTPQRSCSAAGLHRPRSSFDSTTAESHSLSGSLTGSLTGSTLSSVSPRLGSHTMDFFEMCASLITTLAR

Structure (SMILES): Cc1ccc(NC(=O)CC2CC2)cc1-c1ccc(C(=O)NCC2CC2)cc1
- inhibition [1]: 3.66%
- inhibition [2]: 2.19%
- inhibition [3]: 3.71%
- inhibition [4]: -0.17%
- inhibition [5]: 0.46%
- inhibition [6]: 1.82%
- inhibition [7]: 3.93%
- inhibition [8]: 0.97%
- inhibition [9]: 0.89%
- inhibition [10]: 2.5%
- inhibition [11]: 2.95%
- inhibition [12]: 2.84%
- inhibition [13]: 3.34%
- inhibition [14]: -0.3%
- inhibition [15]: -0.84%
- inhibition [16]: 7.49%
- inhibition [17]: 10.9%
- inhibition [18]: 6.96%
- inhibition [19]: 7.62%
- inhibition [20]: 11.5%

Structure (SMILES): c1ccc(Nc2ncc(-c3ccccc3)o2)cc1
- inhibition [1]: 0.19%
- inhibition [2]: -0.12%
- inhibition [3]: 11%
- inhibition [4]: 0.5%
- inhibition [5]: 2.07%
- inhibition [6]: 0.2%
- inhibition [7]: 3.56%
- inhibition [8]: 1.22%
- inhibition [9]: 2.94%
- inhibition [10]: 2.13%
- inhibition [11]: 3.27%
- inhibition [12]: 3.06%
- inhibition [13]: 6.25%
- inhibition [14]: 1.79%
- inhibition [15]: 3.97%
- inhibition [16]: 6.09%
- inhibition [17]: 8.99%
- inhibition [18]: 0.95%
- inhibition [19]: 2.54%
- inhibition [20]: 6.27%

Structure (SMILES): Cc1ccc2c(-c3ccnc(Nc4cccc(C(F)(F)F)c4)n3)c(-c3ccccc3)nn2n1
- inhibition [1]: 3.47%
- inhibition [2]: 4.18%
- inhibition [3]: 5.3%
- inhibition [4]: 2.22%
- inhibition [5]: 1.34%
- inhibition [6]: 1.33%
- inhibition [7]: 3.25%
- inhibition [8]: 0.64%
- inhibition [9]: 2.72%
- inhibition [10]: 2.64%
- inhibition [11]: 1.98%
- inhibition [12]: 2.93%
- inhibition [13]: 5.15%
- inhibition [14]: 1.16%
- inhibition [15]: 3.52%
- inhibition [16]: -6.21%
- inhibition [17]: -9.83%
- inhibition [18]: -3.6%
- inhibition [19]: -3.73%
- inhibition [20]: -4.51%

Structure (SMILES): O=C(Nc1ccc(Oc2ccc3[nH]c(NC(=O)c4ccco4)nc3c2)cc1)Nc1cc(C(F)(F)F)ccc1F
- inhibition [1]: 3.81%
- inhibition [2]: 0.89%
- inhibition [3]: 5.7%
- inhibition [4]: 0.62%
- inhibition [5]: -0.05%
- inhibition [6]: -0.37%
- inhibition [7]: 1.01%
- inhibition [8]: 0.46%
- inhibition [9]: 3.08%
- inhibition [10]: 0.33%
- inhibition [11]: 2.09%
- inhibition [12]: 1.58%
- inhibition [13]: 4.15%
- inhibition [14]: 2.98%
- inhibition [15]: 4.62%
- inhibition [16]: -0.34%
- inhibition [17]: -0.68%
- inhibition [18]: 0.12%
- inhibition [19]: 4.39%
- inhibition [20]: -1.4%

Structure (SMILES): NS(=O)(=O)c1ccc(N/N=C2\C(=O)Nc3ccc(Cl)cc32)cc1
- inhibition [1]: 12.9%
- inhibition [2]: 11%
- inhibition [3]: 48.9%
- inhibition [4]: 0.76%
- inhibition [5]: 8.96%
- inhibition [6]: 3.16%
- inhibition [7]: 14.9%
- inhibition [8]: 0.02%
- inhibition [9]: 0.47%
- inhibition [10]: 2.65%
- inhibition [11]: 4.05%
- inhibition [12]: 2.98%
- inhibition [13]: 4.81%
- inhibition [14]: -0.73%
- inhibition [15]: -3.41%
- inhibition [16]: -3.35%
- inhibition [17]: -2.04%
- inhibition [18]: -2.37%
- inhibition [19]: 0.53%
- inhibition [20]: -4%

Structure (SMILES): CCOc1nccc2c1nc(-c1nonc1N)n2CC
- inhibition [1]: 4.98%
- inhibition [2]: 7.99%
- inhibition [3]: 12.8%
- inhibition [4]: 4.56%
- inhibition [5]: 14.7%
- inhibition [6]: 7.65%
- inhibition [7]: 18.3%
- inhibition [8]: 0.39%
- inhibition [9]: -0.46%
- inhibition [10]: 3.45%
- inhibition [11]: 2.47%
- inhibition [12]: 1.48%
- inhibition [13]: 3.36%
- inhibition [14]: -4.15%
- inhibition [15]: -3.33%
- inhibition [16]: 4.09%
- inhibition [17]: 5.94%
- inhibition [18]: 2.06%
- inhibition [19]: 3.78%
- inhibition [20]: 3.66%

Structure (SMILES): c1ccc(Cc2nc3ccc(Nc4ncnc5ccccc45)cc3[nH]2)cc1
- inhibition [1]: 2.91%
- inhibition [2]: 4.96%
- inhibition [3]: 5.29%
- inhibition [4]: -0.34%
- inhibition [5]: 3.16%
- inhibition [6]: 1.93%
- inhibition [7]: 5%
- inhibition [8]: -0.7%
- inhibition [9]: 0.04%
- inhibition [10]: 2.75%
- inhibition [11]: 2%
- inhibition [12]: 1.68%
- inhibition [13]: 2.41%
- inhibition [14]: -2.03%
- inhibition [15]: -1.81%
- inhibition [16]: 2.86%
- inhibition [17]: 9.39%
- inhibition [18]: 1.71%
- inhibition [19]: 5.02%
- inhibition [20]: 3.43%
